The text below walks through data of PubChem BioAssay AID2762 (National Center for Advancing Translational Sciences (NCATS), 2010).

SMILES strings stand for the structures. Inconclusive results are not listed. Activity calls are given as the source filed them. Calls follow the shape of the dose curve; as a rule, active = well fitted inhibition curve with a large enough effect; inconclusive = small, poorly fitted or top-dose-only effect, or effect the other way; inactive = no such curve, though single readings can be large or run the other way.

Chain of Nuclear receptor ROR-gamma (Mus musculus) (P51450 whole entry, looked up, the tested form may be a part): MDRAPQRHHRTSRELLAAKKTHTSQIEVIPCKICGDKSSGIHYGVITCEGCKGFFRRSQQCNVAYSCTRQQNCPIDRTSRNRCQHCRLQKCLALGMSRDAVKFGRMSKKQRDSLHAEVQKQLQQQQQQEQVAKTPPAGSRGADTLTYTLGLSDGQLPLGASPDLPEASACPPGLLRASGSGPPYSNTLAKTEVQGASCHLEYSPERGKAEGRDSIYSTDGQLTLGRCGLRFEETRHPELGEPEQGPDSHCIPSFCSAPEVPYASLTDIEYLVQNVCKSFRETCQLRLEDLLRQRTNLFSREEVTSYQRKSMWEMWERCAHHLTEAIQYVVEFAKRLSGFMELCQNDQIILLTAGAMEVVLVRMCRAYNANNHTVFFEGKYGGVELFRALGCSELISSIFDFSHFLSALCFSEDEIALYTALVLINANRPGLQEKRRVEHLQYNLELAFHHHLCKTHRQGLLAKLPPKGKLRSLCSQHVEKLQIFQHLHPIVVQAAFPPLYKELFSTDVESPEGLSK

The target in this assay is Nuclear receptor ROR-gamma (Mus musculus) (UniProt P51450). The assay can be described thus: Concentration response confirmation assay for inhibitors of ROR gamma transcriptional activity. The following applies: Drosophila S2 Gal4-RORgamma UAS-luciferase, 20 h; series mostly up to 46.1 µM. An excerpt:
NIH Molecular Libraries Probe Production Network [MLPCN] NIH Chemical Genomics Center [NCGC] MLPCN Grant: R03 DA026211-01 Assay Provider: Dan Littman, New York University Assay Overview: The retinoic acid-related orphan receptor (ROR) gamma is a transcription factor that has a central role in the differentiation of Th17 cells, a subset of T helper cells that secrete the inflammatory cytokines IL-17, IL-17F, and IL-22. Th17 cells have been implicated in graft versus host disease, autoimmune disease and asthma. ROR gamma is induced in naive T helper cells in the presence of TGF-beta combined with IL-6, IL-21, or IL-23, and thereafter directs the expression of the Th17 lineage cytokines. To study the mechanism of action of ROR gamma, an insect cell-based assay was screened. This Drosophila Schneider cell line was stably transfected with two vectors: a gene expressing a fusion of the Gal4 DNA binding domain and ROR gamma transactivation domain under the control of the metallothionine promoter and a Photinus luciferase reporter regulated by the Gal4 binding site enhancer, UAS. […] Small molecule inhibitors of ROR gamma activity are detected by a decrease in luciferase reporter activity.
Assay Protocol Summary: For screening, 600 cells in 4 uL/well were dispensed into white solid 1536-well plates (Grenier) using a solenoid-based dispenser. Following transfer of 23 nL compound or DMSO vehicle by a pin tool, the plates were incubated 1 hr at ambient temperature, and 1 uL/well copper sulfate (700 uM final concentration) was added. The plates were centrifuged 15 s at 1000 RPM and incubated 20 hr at ambient temperature. After addition of 1.5 uL Photinus luciferase detection reagent, the plates were incubated 10 min at ambient temperature and then read by an ViewLux (Perkin Elmer) to detect luminescence. Keywords: NIH Roadmap, MLPCN, MLI, MLSMR, qHTS, NCGC, qHTS, nuclear hormone receptor, retinoic acid-related orphan receptor, ROR gamma
Regarding `Cn1ncnc2c(=O)n(C)c(=O)nc1-2`, the Potency was 0.996 µM (active).
On to `Cc1nc2ccccc2c(=O)n1-c1cc([N+](=O)[O-])cc([N+](=O)[O-])c1`, for which the Potency entry was “inactive”.
In the case of `O=C(Nc1ncc(Cc2ccccc2)s1)C1=NCCN1`, the Potency is 9.96 µM (active).
